We go through 23 molecules from PubChem BioAssay AID602393 (Broad Institute, 2012).

Hit rate of the full screen: of about 350,000 compounds, about 7,000 (2%) were called active. The full list was thinned out, with actives kept by preference. Unmarked numbers belong to inactive results. Rule as the data show it: active = activation above about 40%; inconclusive = no clear call, values can overlap the other calls; inactive = below that.

A short description of this assay: raisers of Bmi1 knock-in reporter signal – mouse ES cells, Bmi1 luciferase knock-in, single point, esBAF inhibitor project, primary screen (AID 602393).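 Also: 0% = median of the plate's neutral control wells and 100% = double that signal; a rise in the Bmi1 reporter signal indicates esBAF inhibition.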 The conditions noted are these: 24 h, at 12.5 µM, stronger effect = higher value, 100% = twice the neutral-well signal.
As for `CC1CCN(C(NC(=O)c2ccco2)C(=O)c2ccccc2)CC1` (centres undefined), the reporter increase is -0.711%.

Consider `CCOC(=O)C1=C(c2ccccc2)O/C(=C(/C(=O)OC)C(F)(F)F)S1`, for which the reporter increase is -7.41%.

In the case of `C[C@@H]1CCCCO[C@H](CN(C)S(C)(=O)=O)[C@@H](C)CN([C@H](C)CO)C(=O)c2cc(NC(=O)Nc3ccc4c(c3)OCO4)ccc2O1`, the reporter increase is 6.3%.

With `CO[C@@H]1CC[C@@H]2CCOc3ccc(C#N)cc3C(=O)N(C)C[C@H](c3ccccc3)CC(=O)N(C)C[C@H]1O2`, the reporter increase was -4.55%.

With `O=C(NC(=S)NC1CCCCC1)c1ccc(Cl)cc1`, the reporter increase is 92.1% (active).

For `COc1ccc([C@H]2CC(=O)C=C(/C=C/c3ccccc3)C2)cc1`, the reporter increase is 70.2% (active).

Regarding `CC(=O)Nc1cccc(-c2cc(NC(C)=O)c3ncc(-c4ccccc4)n3c2)c1`, the reporter increase is -27.3%.

With `Cc1noc(C)c1S(=O)(=O)Nc1ccc2c(c1)C(=O)N([C@H](C)CO)C[C@H](C)[C@H](CN(C)S(=O)(=O)c1cn(C)cn1)OCCCC[C@@H](C)O2`, the reporter increase was -2.07%.

Take `C[C@@H]1CN([C@@H](C)CO)S(=O)(=O)c2ccc(C#C[C@@H](C)O)cc2O[C@@H]1CN(C)C(=O)Cc1ccccn1`: the reporter increase was 1.02%.

Regarding `Cc1cccc(-c2nc3ccc(C(=O)NCCN4CCN(C)CC4)cc3nc2-c2cccc(C)c2)c1`, the reporter increase is -7.08%.

On to `Cc1ccc(S(=O)(=O)Nc2ccc3c(c2)C(=O)N([C@H](C)CO)C[C@@H](C)[C@H](CN(C)C(=O)Nc2ccc(C(F)(F)F)cc2)OCCCC[C@H](C)O3)cc1`, for which the reporter increase is -0.527%.

In the case of `COc1ccc(/C=C/C(=O)c2cc(Br)ccc(=O)c2O)cc1`, the reporter increase was -9.92%.

Regarding `O=C(C[C@H]1C=C[C@H](NC(=O)c2cnccn2)[C@@H](CO)O1)NCc1ccccc1F`, the reporter increase was -2.01%.

In the case of `CCOC(=O)c1c(C)[nH]c(C(=O)OCC(=O)c2ccc(OC)cc2OC)c1C`, the reporter increase is 6.18%.

On to `COc1cccc(C(=O)OCC(=O)c2[nH]c(C)c(C(C)=O)c2C)c1`, for which the reporter increase was 8.69%.

Turning to `Cc1ccc(SCC(=O)c2cc(C)c(OC(=S)N(C)C)c(C)c2)cc1`, the reporter increase was 45.8% (active).

Regarding `CC(C)CC#Cc1cnc2c(c1)C(=O)N([C@@H](C)CO)C[C@H](C)[C@@H](CN(C)Cc1ccccc1C(=O)O)O2`, the reporter increase is -9.83%.

As to `CCn1nc(C)c(/C=N/NC(=O)Cc2ccc(Cl)cc2)c1C`, the reporter increase is 64.3% (active).

For `S=C1NC(c2ccccc2)=NCN1c1ccc(Br)cc1`, the reporter increase was 30.7%.

As for `CC(=O)c1cc(C#N)c(SCC(=O)C(C)(C)C)nc1C`, the reporter increase is 50.6% (active).

For `COCC#Cc1cnc2c(c1)C(=O)N([C@H](C)CO)C[C@H](C)[C@@H](CN(C)C(=O)Nc1cc(F)ccc1F)O2`, the reporter increase was 6.3%.

`CCS(=O)(=O)Nc1ccc2c(c1)C(=O)N(C)[C@@H]1CC[C@H](CC(=O)N3CCCCC3)O[C@@H]1CO2`: the reporter increase is -2.06%.

In the case of `COc1ccc(C(=O)C2CCCN(C(=O)c3cc(C)on3)C2)cc1F` (centres undefined), the reporter increase is -6.1%.
